Source: PubChem
This is a sample that favours compounds with a hit; in the whole collection about 4.1% have one here.
DAX1 inh-1 – inhibitors of DAX1 repression of SF-1 activated StAR promoter; HEK293T StAR-luciferase reporter, SF-1/DAX-1 repression relief; inhibition, % at 6.8 µM; 370,000 compounds, 1.1% hits;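 active = inhibition above the mean over all tested compounds plus 3 SD, cut at about 3.6% in these data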;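 also: higher inhibition means more luminescence from relief of DAX-1 repression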
hgDAF-12 ag – hgDAF-12 agonism, primary luciferase screen; HEK293 GAL4-hgDAF12 UAS-luciferase reporter, agonist luminescence; normalized to butyrate control; activation, % at 6.8 µM; 370,000 compounds, 1.8% hits;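 active = activation above a cutoff set at the mean of all screened compounds plus 3 SD, cut at about 10% in these data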
DAX1 inh-2 – inhibitors of human orphan nuclear receptor DAX1 (NR0B1). HEK293 Gal4-DAX1 luciferase reporter, luminescence. inhibition, % at 6.75 µM. 340,000 compounds, 0.99% hits. AID 504766;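 active = inhibition above the mean over all tested compounds plus 3 SD, cut at about 4.2% in these data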;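 also: inhibition shows as a rise in luminescence from relieved DAX1 repression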
Target sequence (P51843 207-470 limits assumed): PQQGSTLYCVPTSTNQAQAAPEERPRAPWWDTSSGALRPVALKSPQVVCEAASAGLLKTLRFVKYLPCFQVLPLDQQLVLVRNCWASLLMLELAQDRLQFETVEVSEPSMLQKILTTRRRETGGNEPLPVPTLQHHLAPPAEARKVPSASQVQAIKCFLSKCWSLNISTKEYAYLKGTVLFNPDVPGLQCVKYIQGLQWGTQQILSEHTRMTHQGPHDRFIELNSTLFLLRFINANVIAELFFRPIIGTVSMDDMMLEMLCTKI
ssDAF-12 act – S. stercoralis DAF-12 activation, primary screen; 370,000 compounds, 1% hits; HEK293 ssDAF-12/GRIP1 lit1-tk-luc reporter, luminescence; % of 3 µM dafachronic acid response; activation, % at 6.8 µM;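 active = activation above the mean over all tested compounds plus 3 SD, cut at about 0.9% in these data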
hcDAF12 agonist – activators of H. contortus DAF-12 nuclear receptor. HEK293 hcDAF-12 lit1-tk-luc reporter, luminescence; 0% DMSO, 100% Δ7-dafachronic acid. activation, % at 6.8 µM. 370,000 compounds, 1.4% hits;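 active = activation above the mean of all tested compounds plus 3 SD, cut at about 5.5% in these data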
Large screens that a line does not name were inactive.

Cc1ccc(C(=O)Nc2cc3c(oc2=O)CCCC3=O)cc1	hgDAF-12 ag 11
CCC(C)NC(=O)c1cc2cc3ccc(OC)cc3nc2s1 (stereo not given)	DAX1 inh-1 3.8, ssDAF-12 act 1.4
CC(=O)c1ccc(N(C(=O)Cn2nnc(-c3ccccc3)n2)C(C(=O)NC2CCCCC2)c2ccccn2)cc1 (stereo not given)	none
O=C(c1ccc([N+](=O)[O-])cc1)N1CCOCC1	ssDAF-12 act 8.9
Cc1[nH]c2ccccc2c1/C=N/NC(=O)Nc1ccccc1	hcDAF12 agonist 6.0
CC(C)CNc1cccc2c1S(=O)(=O)N(Cc1cn(Cc3cccc(C(F)(F)F)c3)nn1)Cc1ccccc1O2	none (no result: DAX1 inh-2)
COc1cccc(CCc2nnc(CCC(=O)N3CCCC3c3nccs3)o2)c1 (stereo not given)	DAX1 inh-2 4.2
O=C(Nc1ccccc1)Nc1ccccn1	none
COc1ccc(/C=C2\SC(N)=NC2=O)cc1	DAX1 inh-2 4.9
Cc1ccc(C)c(NC2CCCCC2NS(=O)(=O)c2ccccc2)c1 (stereo not given)	DAX1 inh-1 4.2
O=C(CSc1nnc(-c2ccccn2)n1-c1ccccc1)c1ccc2c(c1)OCO2	none (no result: DAX1 inh-2)
Cc1cc(O)ccc1Nc1cc(-c2cccc(N)c2)ncn1	none (no result: DAX1 inh-2)
O=C(NCc1ccccc1)[C@H]1CCCN1C(=O)[C@H]1CCCN1C(=O)c1ccc(Cl)cc1	none (no result: DAX1 inh-2)
COC(=O)c1ccc(-c2nc(O)c(C)s2)cc1	none
CCN(C(=O)Cc1c(C(=O)O)[nH]c2ccccc12)c1cc(OC)ccc1OC	DAX1 inh-2 4.8
COc1ccc2c(c1)[C@@]1(NCCc3c1[nH]c1ccc(OC)cc31)C(=O)N2C	none (no result: DAX1 inh-2)
COC(=O)C1=C(C)N(Cc2ccccc2C(F)(F)F)C(=NCc2ccc(OC)cc2)NC1c1ccc(C(F)(F)F)cc1 (stereo not given)	none (no result: DAX1 inh-2)
O=C(Nc1ccc(-c2nc3ncccc3o2)cc1)c1ccco1	hgDAF-12 ag 11
CCCCOc1ccc(-c2[nH]ncc2C=O)cc1	hgDAF-12 ag 13, DAX1 inh-2 5.1
Clc1ccc(-c2nnc(CCc3ccccc3)o2)c(Cl)c1	hcDAF12 agonist 5.8
C=CCc1ccccc1OCCSc1nc2ccc([N+](=O)[O-])cc2s1	ssDAF-12 act 2.0
COc1cccc(CC(=O)NCC2CCN(C(=O)C(=O)c3cccs3)CC2)c1	none (no result: DAX1 inh-2)
Cc1cc(CN2CCCC(N3CCc4ccccc4C3)C2)cc(C)c1O (stereo not given)	hgDAF-12 ag 11
Cc1ccc(Nc2nc(N)nc(CSC(=S)N3CCOCC3)n2)cc1	none
Cc1ccc(-n2c(SC/C=C/c3ccccc3)nnc2-c2ccco2)cc1	none (no result: DAX1 inh-2)
CCN1CCN(Cc2ccc(NC(=O)Nc3ccccc3OC)cc2)CC1	hgDAF-12 ag 12
Clc1ccc(Cn2ccc3ccccc32)cn1	DAX1 inh-2 6.0
O=C(CSc1nnc(-c2ccccn2)n1-c1ccccc1)Nc1cccc2ccccc12	none (no result: DAX1 inh-2)
COc1cc(NC(=O)c2ccc3c(c2)OCO3)c2ncccc2c1	none
COc1cc(NC(=O)c2nnn(Cc3ccc(SC)cc3)c2N)cc(OC)c1	DAX1 inh-2 4.2
COc1ccc(/C=N/NC(=O)c2ccccc2OC)cc1COc1ccc(C)cc1	hcDAF12 agonist 5.6
Cc1ccc(-c2[nH]c3ccccc3c2SCCNC(=O)c2cc3ccccc3oc2=O)cc1	hcDAF12 agonist 6.5
Cn1c(/N=C/c2ccc3c(c2)OCO3)nc2ccccc21	hcDAF12 agonist 5.9
COc1ccc(NC(=O)Nc2ccc3c(c2)OCO3)c(C)c1	DAX1 inh-1 4.4
COCCN(C(=S)Nc1ccccc1C)C(C)c1ccco1 (stereo not given)	none
C/C(=N/NC(=O)c1ccco1)c1cccc(NC(=O)c2ccc(C)s2)c1	hgDAF-12 ag 12.0
CC(=O)c1cc(-c2ccc(S(C)(=O)=O)cc2)c(=O)n2c1CCC2	none (no result: DAX1 inh-2)
COc1cccc(C(=O)N2CCC(Oc3cccnc3)CC2)c1	none (no result: DAX1 inh-2)
O=C(CCN1C(=O)S/C(=C\C=C\c2ccccc2)C1=O)Nc1ccc(O)cc1	hgDAF-12 ag 12
CC(C)C1C(C#N)=C(N)Oc2n[nH]c(-c3ccccc3)c21 (stereo not given)	none
COC(=O)C1=C(C)NC(=S)NC1c1ccc(Br)cc1 (stereo not given)	none (no result: DAX1 inh-2)
C=C(C)/C=C1/CN(Cc2ccc3c(c2)OCO3)C(=N)N1C(=O)OCc1ccccc1	none (no result: DAX1 inh-2)
COc1ccc(C(=O)Nc2ccc3[nH]ccc3c2)cc1OC	none
COc1ccc(CNC(=O)c2noc3c2CCCC3)cc1	none
COc1cc2c(cc1NC(=O)CSc1nnc(-c3cccc(Cl)c3)n1-c1ccccc1)oc1ccccc12	none (no result: DAX1 inh-2)
COC(=O)c1scc(C)c1N/N=C(\C)c1ccc(F)cc1	ssDAF-12 act 1.0
Cc1ccccc1N1C(=O)CC2(CCCC2)CC1=O	ssDAF-12 act 1.1
COc1ccccc1NC(=S)NC(=O)CCc1ccccc1	none
Cc1nc(NC(=O)c2ccccc2O)sc1C	none
CC(=O)c1ccc2noc(-c3ccc(C)cc3)c2c1	none
COC(=O)c1ccc(-c2nc3cc(Cl)c(N)cc3s2)cc1	hgDAF-12 ag 11
COc1ccc(NC(=S)Nn2cnnc2)cc1OC	DAX1 inh-2 6.4
Cc1cc(NS(=O)(=O)c2ccc(NC(=S)NCc3ccccc3)cc2)no1	DAX1 inh-2 6.5
Cc1ccc(NC(=O)Nc2ccc3c(c2)nnn3C)cc1C	DAX1 inh-2 5.3
CCn1c(SCc2nc3ccccc3s2)nnc1-c1ccccc1	none
COc1cccc(CN(C)C(=O)[C@@H](Cc2ccccc2)NC(=O)[C@H]2O[C@@H](n3ccc(=O)[nH]c3=O)[C@H](O)[C@@H]2O)c1	none (no result: DAX1 inh-2)
CCCCc1c(-c2ccccc2OC)ncn1Cc1ccccc1C	none (no result: DAX1 inh-2)
O=C(NNC(=O)C1CC=CCC1)c1cccc(Br)c1 (stereo not given)	DAX1 inh-2 4.6
C/C(=N/NC(=O)c1ccco1)c1cccc(NC(=O)c2ccc(C)o2)c1	hgDAF-12 ag 12.6
O=C(NCCN1CCC(n2c(=O)[nH]c3ccccc32)CC1)c1cccc(Cl)c1	hgDAF-12 ag 19 (no result: DAX1 inh-2)
COc1ccc(C(=O)/C=C(\Nc2ccc(F)cc2)c2ccc(OC)cc2OC)c(OC)c1	none (no result: DAX1 inh-2)
O=C(N[C@H](C(=O)N1CCC[C@H]1C(=O)NCc1ccccc1)C1CCCCC1)c1ccc(Cl)cc1Cl	none (no result: DAX1 inh-2)
CCc1noc(C)c1C(=O)N1CCN(CC(=O)OC)CC1	none (no result: DAX1 inh-2)
c1ccc(N2CCN(Cc3ccc4c(c3)OCO4)CC2)nc1	none (no result: DAX1 inh-2)
CC(=O)C1=C(C)N(Cc2ccc(Cl)cc2)C(=S)NC1c1ccc(Cl)cc1 (stereo not given)	none (no result: DAX1 inh-2)
CN[C@H]1C[C@H]2c3[nH]c4c(-c5ccc6c(c5)OCO6)cccc4c3CCN2C(=O)[C@H]1[C@H](C)O	none (no result: DAX1 inh-2)
